Shown are actives, neighbours in structure and some others; about 19% of the full set was active somewhere.
IL1B secr inh – inflammasome signaling inhibition, IL-1 beta readout; THP-1 LPS/ATP IL-1B secretion, AlphaLISA, 16 h; hits give low values; activity change, % at 57.5 µM; AID 743279; hit rate 4.7% among 360,000; in the data active means activity change below about -50%; inconclusive means mostly about -30% to -49%
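THP-1 cells pretreated 1 hr with compounds (up to 57.5 uM final), then stimulated with LPS (250 ng/mL final) plus ATP (1.25 mM final); secreted IL-1B measured by AlphaLISA after 16 hr, decreased signal indicating inhibition.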
uPA generation – cell surface uPA generation inhibition; AID 540303; cell surface uPA generation assay, qHTS; hit rate 0.31% among 330,000; Potency, µM (highest dose often 38.3 µM), for the others: at the top dose activity change, negative = inhibition, usual class: inhibitors; active means well fitted inhibition curve with a large enough effect; inconclusive means small, poorly fitted or top-dose-only effect; inactive means no such curve, though single readings can be large or run the other way; tested in mouse RAW 264.7 cells; further: potency means the concentration at half of the fitted maximal effect; nearly all actives have a fitted effect of over 55% in size
TDP1 cell noCPT – qHTS for Inhibitors of human tyrosyl-DNA phosphodiesterase 1 (TDP1): qHTS in cells in absence of CPT; Potency, µM (doses to about 46.2 µM), inactives show at the highest dose activity change, negative = growth inhibition, actives largely listed as inhibitors; AID 686978, 2013; hit rate 15% among 420,000; DT40 Tdp1-/- hTDP1 cells, no CPT, ATP luminescence, 48 h; further: potency means the concentration at half of the fitted maximal effect; nearly all actives have a fitted effect of over 55% in size
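Growth of hTDP1-complemented DT40 Tdp1-knockout cells is measured by ATP luminescence after at least 48 hr compound exposure at 37 °C, with DMSO substituting for the 20 nM CPT used in the parallel screen.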
DT40 TDP1 CPT – growth inhibition of DT40 Tdp1-/-;hTDP1 cells with camptothecin (screen for TDP1 inhibitors) | chicken DT40 Tdp1-/-;hTDP1 cells + 20 nM CPT, ATP luminescence, 48 h | Potency, µM (top dose mostly 46.2 µM), for inactives: top-dose activity change, negative = growth inhibition, actives largely listed as inhibitors | hit rate 12% among 420,000; further: potency means the concentration at half of the fitted maximal effect; nearly all actives have a fitted effect of over 55% in size
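Cell growth measured by CellTiter-Glo luminescence after a minimum 48 h, 37 C compound exposure with 20 nM CPT in Tdp1-knockout DT40 cells stably expressing hTDP1, seeded 400/well; qHTS titration format.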
HT1080NT lethal – kills 2HG-producing HT-1080-NT fibrosarcoma cells | hit rate 1.6% among 360,000 | HT-1080-NT fibrosarcoma viability, CellTiter-Glo ATP luminescence, 48 h | AID 686970 | Potency, µM (doses to about 46.1 µM), for the others: at the highest dose activity, negative = less viability, most hits filed as cytotoxic;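 further: NT is the 2HG producing partner of a matched IDH1 knockdown line; potency means the concentration at half of the fitted maximal effect; 0% = DMSO-treated cells and -100% = media-only wells without cells; nearly all actives have a fitted effect of over 55% in size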
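HT-1080-NT; 750 cells/well; 5% FBS RPMI; 48 h compound, 37 degrees C; CellTiter-Glo luminescence; curve fitting and curve-class assignment.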
HT1080 IDH1KD tx – toxicity to HT-1080 IDH1 knockdown cells (counter line); AID 686971; HT-1080 IDH1 knockdown viability, ATP luminescence, 48 h; hit rate 2% among 360,000; Potency, µM (series often up to 46.1 µM), without a hit: at the highest dose activity, negative = toxicity, hits mostly cytotoxic;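 further: potency means the concentration at half of the fitted maximal effect; 0% = DMSO wells and -100% = cell-free medium wells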
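After a 2 h attachment period, IDH1KD HT-1080 cells took pin-transferred compound for 48 h at 37 °C; ATP-based luminescence after 10 min room-temperature reagent incubation reported viability.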
The depositor's hits bear a star; i = inactive; ? = inconclusive; / = not tested or not shown; [ ] = dose if it differs, or a comment. Unless noted, the call rests on the fitted dose curve; in most records, active means well fitted curve in the direction sought with a large enough effect; inconclusive means small, poorly fitted or top-dose-only effect, or another doubt; inactive means no such curve, though single readings can be large; an effect the other way counts as inactive or inconclusive. Unless noted, on the % scale 0 is the no-effect control and ±100 the full control effect.

SMILES	IL1B secr inh	uPA generation	TDP1 cell noCPT	DT40 TDP1 CPT	HT1080NT lethal	HT1080 IDH1KD tx
COc1cc2c(=O)[nH]c3cc([N+](=O)[O-])ccc3c2cc1[N+](=O)[O-]	5	/	6.5µM*	8.2µM*	3%	2%
Cc1nn(CC(=O)N2CCC(C)CC2)c(=O)c2cc3occc3n12	/	/	-4%	-12%	/	/
C#CCn1c(COc2ccccc2C)nc2ccccc21	/	/	?	-24%	/	/
O=C(NCc1ccco1)Nc1ccc([N+](=O)[O-])cc1	?	3%	?	-14%	1%	3%
CCc1nnc(NC(=O)c2cc(S(=O)(=O)N3CCN(c4ccccc4)CC3)ccc2Cl)s1	15	1%	-7%	-27%	-5%	4%
CCOC(=O)c1c(C)[nH]c(C)c1C(=O)COC(=O)c1cc2ccccc2cc1OC	-11	3%	23µM*	?	-2%	-10%
COC(=O)N1C(=O)[C@](Cc2ccccc2)(c2ccccc2)N1C(=O)OC	-103*	?	12µM*	13µM*	0%	-2%
CCOC(=O)N1CCC(N2Cc3cccc(C(=O)Nc4ccc(F)cc4)c3C2=O)CC1	1	2%	?	-12%	1%	-1%
COc1ccc(CN(C)CCc2ccccn2)cc1OC	12	5%	-7%	-25%	12%	20%
CC(C)c1cc(Cn2c3ccccc3c(=O)n2C(C)Cn2cc(CCCC#N)nn2)on1 (centres undefined)	-26	/	9%	15%	1%	2%
Cc1c(Cl)cccc1NS(=O)(=O)c1ccc(NS(=O)(=O)c2ccc3c(c2)OCCO3)cc1	/	/	-22%	6%	/	/
Cc1cc(C)c2c(N)c(C(=O)NC3CCCC3)sc2n1	?	3%	-29%	-2%	8%	15%
CCCC[n+]1ccn(-c2nc3ccccc3nc2[N-]S(=O)(=O)c2cccs2)c1	/	3%	?	?	4%	0%
Cc1nn(C(=O)c2ccc(Cl)cc2)c(C)c1S(=O)(=O)N1CCCCCC1	/	/	5%	5%	/	/
CCCCC(=O)N(C)c1c(CC)nc2c(OCc3cccc(Cl)c3)cccn12	-5	/	23µM*	?	?	?
CCCCNC(=O)CCC(=O)NNc1nc2ccccc2c2nc(-c3ccccc3)nn12	22	-5%	23µM*	?	-17%	-10%
CC(C)[C@H](NS(=O)(=O)c1ccccc1)C(=O)OCC(=O)N1N=C(c2ccc(Cl)cc2)CC1c1ccco1 (some centres undefined)	-72*	-5%	13µM*	18µM*	?	?
Cc1ccc(NC(=O)NCc2c(-n3cccc3)sc3c2CCCC3)c(Cl)c1	/	/	23µM*	?	/	/
Cc1nn(-c2ccccc2)c2c1C(c1ccccc1)C(C#N)=C(N)O2 (centres undefined)	13	7%	?	?	6%	7%
Cc1cccc(N=c2oc3cc(O)ccc3cc2C(N)=O)c1	-19	3%	15µM*	?	?	?
CCC(=O)N1CCc2cc(S(=O)(=O)CCC(=O)Nc3ccc(OC(F)(F)F)cc3)ccc21	/	/	23µM*	23µM*	/	/
O=C(Nc1ccccc1C(=O)N1CCCC1)c1ccc(Cl)c([N+](=O)[O-])c1	?	1%	?	-22%	-15%	-5%
CC(=O)/C(N=Nc1cc2c(c([N+](=O)[O-])c1C)C(C)(C)CC2(C)C)=C(\C)O	-5	3%	18µM*	?	12%	14%
COc1ccc(C2=CC(c3ccc(F)cc3)n3nnnc3N2)cc1 (centres undefined)	?	-6%	18µM*	?	6%	4%[9.24 µM]
O=c1c(NCc2ccccc2Cl)nccn1-c1ccccc1	/	/	0%	-18%	/	/
SMILES	IL1B secr inh	uPA generation	TDP1 cell noCPT	DT40 TDP1 CPT	HT1080NT lethal	HT1080 IDH1KD tx
CCOC(=O)c1cccc(NC(=O)CN2C(=O)CC(C)(C)Sc3ccccc32)c1	/	/	?	21µM*	/	/
Cc1cccc2sc(NNC(=O)C3COc4ccccc4O3)nc12 (centres undefined)	-27	-8%	?	?	-3%	-5%
O=C(CCN1C(=O)C2CCCCC2C1=O)Nc1ccc(Br)cc1F (centres undefined)	-18	-3%	-25%	-19%	1%	-4%
C#CCN(C[C@H]1[C@H](OC(=O)NCCCCCC)[C@H](OC(=O)NCCCCCC)C[C@@H](C(=O)OC)[C@H]1C(=O)OC)S(=O)(=O)c1ccc(C)cc1	-20	/	5.8µM*	4.1µM*	-2%	-3%
O=S(=O)(c1ccc(Oc2ncnc3scc(-c4ccccc4)c23)cc1)N1CCOCC1	-10	-6%	18µM*	23µM*	-28%	-14%
COC(=O)c1ccc(NC(=O)c2cc(-c3ccccn3)nc3ccccc23)cc1	19	8%	-14%	3%	4%	18%
O=c1cc(C=NNc2ccccc2)[nH]c(=O)[nH]1	-6	6%	2%	7%	-8%	4%
COc1ccccc1C(=O)NC(=O)CSc1ccc(C)c(C)c1	18	2%	-4%	-10%	-1%	-1%
COC(=O)c1ccc(NC(=O)C(=O)NCC(c2cccnc2)N2CCN(c3ccccc3)CC2)cc1 (centres undefined)	/	/	-19%	-20%	/	/
C[C@H](CO)N1C[C@H](C)[C@@H](CN(C)S(=O)(=O)c2ccccc2)Oc2c(NC(=O)Nc3ccc4c(c3)OCO4)cccc2C1=O	-61*	8%	?	16µM*	1%	-4%
O=S(=O)(O)c1ccc(Nc2ncnc3c2ncn3[C@@H]2O[C@H](CO)[C@@H](O)[C@H]2O)cc1	/	/	-6%	-1%	/	/
CC(C)c1cc(N2CCN(C(=O)c3ccco3)CC2)n2c(nc3ccccc32)c1C#N	-15	12%	21µM*	15µM*	-1%	-4%
CC(C)CC1C(=O)N(Cc2cn(CCC3OCCCO3)nn2)CCS(=O)(=O)N1Cc1ccc(-c2ccc(Cl)cc2)cc1 (centres undefined)	39	/	?	?	-7%	-27%
C=CCc1ccccc1OCCSc1nc(-c2ccccc2F)nc2cc(=O)[nH]n12	/	/	21µM*	16µM*	/	/
CCC(=O)n1nc(-c2ccc(Cl)cc2)nc1N	-14	-18%	2.6µM*	-11%	-4%	-5%
O=C(Nc1c2c(nn1-c1ccc(Cl)cc1)CS(=O)(=O)C2)c1cccc(Cl)c1	/	/	21µM*	16µM*	/	/
